In all, about 5,500 compounds went through this assay and about 2,000 (36%) were called active. Another 18% or so got no clear call; they are omitted. Rule as the data show it: active = normalized growth mostly below about 0.91 (no sharp cut-off); inconclusive = no clear call, values can overlap the other calls; inactive = mostly above about 0.92. Some of the results follow.
Assay: chemical genetic growth profiling, strain panel (AID 1159580);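 also: tested at 20 µM; growth read once vehicle control cultures reached saturation at 30 °C; 1 = growth at the plate median or of vehicle wells; lower values mean less growth of the strain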
Settings: growth OD

Measured: normalized growth

CN1CC(CO)=C[C@@H]2c3cccc4[nH]cc(c34)C[C@H]21
inactive: S. cerevisiae deletion strains, locus YAL013W, strain DEP1, stronger effect = lower value 0.994 | S. cerevisiae deletion strains, locus YBR021W, strain FUR4, stronger effect = lower value 1.02 | S. cerevisiae deletion strains, locus YBR229C, strain ROT2, stronger effect = lower value 0.967 | S. cerevisiae deletion strains, locus YCL029C, strain bik1, stronger effect = lower value 1.01 | S. cerevisiae deletion strains, locus YDL035C, strain GPR1, stronger effect = lower value 0.99 | S. cerevisiae deletion strains, locus YDL074C, strain BRE1, stronger effect = lower value 0.957 | S. cerevisiae deletion strains, locus YDL101C, strain DUN1, stronger effect = lower value 0.97 | S. cerevisiae deletion strains, locus YDL134C, strain PPH21, stronger effect = lower value 0.998 | S. cerevisiae deletion strains, locus YDL185W, strain tfp1, stronger effect = lower value 0.982 | S. cerevisiae deletion strains, locus YDL192W, strain arf1, stronger effect = lower value 1.01 | S. cerevisiae deletion strains, locus YDR101C, strain arx1, stronger effect = lower value 1.01 | S. cerevisiae deletion strains, locus YDR150W, strain NUM1, stronger effect = lower value 0.991 | S. cerevisiae deletion strains, locus YDR162C, strain NBP2, stronger effect = lower value 0.964 | S. cerevisiae deletion strains, locus YDR318W, strain mcm21, stronger effect = lower value 1.02 | S. cerevisiae deletion strains, locus YDR388W, stronger effect = lower value 1.01 | S. cerevisiae deletion strains, locus YDR502C, strain sam2, stronger effect = lower value 0.993 | S. cerevisiae deletion strains, locus YEL061C, strain CIN8, stronger effect = lower value 0.995 | S. cerevisiae deletion strains, locus YER110C, stronger effect = lower value 1.01 | S. cerevisiae deletion strains, locus YER155C, strain BEM2, stronger effect = lower value 1.01 | S. cerevisiae deletion strains, locus YER167W, strain BCK2, stronger effect = lower value 1.01 | S. cerevisiae deletion strains, locus YGL078C, strain dbp3, stronger effect = lower value 0.997 | S. cerevisiae deletion strains, locus YGL086W, strain mad1, stronger effect = lower value 1.01 | S. cerevisiae deletion strains, locus YGL248W, strain PDE1, stronger effect = lower value 0.988 | S. cerevisiae deletion strains, locus YGR078C, strain PAC10, stronger effect = lower value 0.977 | S. cerevisiae deletion strains, locus YGR135W, strain pre9, stronger effect = lower value 0.985 | S. cerevisiae deletion strains, locus YGR229C, strain SMI1, stronger effect = lower value 0.992 | S. cerevisiae deletion strains, locus YGR252W, strain gcn5, stronger effect = lower value 1.05 | S. cerevisiae deletion strains, locus YHR030C, strain SLT2, stronger effect = lower value 1.01 | S. cerevisiae deletion strains, locus YHR079C, strain IRE1 (second series), stronger effect = lower value 1.01 | S. cerevisiae deletion strains, locus YHR094C, strain hxt1, stronger effect = lower value 1.01 | S. cerevisiae deletion strains, locus YHR129C, strain ARP1, stronger effect = lower value 1.01 | S. cerevisiae deletion strains, locus YHR200W, strain rpn10, stronger effect = lower value 1.01 | S. cerevisiae deletion strains, locus YIL066C, strain RNR3, stronger effect = lower value 0.983 | S. cerevisiae deletion strains, locus YIL073C, strain SPO22, stronger effect = lower value 1.05 | S. cerevisiae deletion strains, locus YIL125W, strain kgd1, stronger effect = lower value 0.996 | S. cerevisiae deletion strains, locus YIR030C, strain dcg1, stronger effect = lower value 1 | S. cerevisiae deletion strains, locus YJL095W, strain BCK1, stronger effect = lower value 0.995 | S. cerevisiae deletion strains, locus YJL134W, strain LCB3, stronger effect = lower value 0.989 | S. cerevisiae deletion strains, locus YJL168C, strain set2, stronger effect = lower value 0.998 | S. cerevisiae deletion strains, locus YJL187C, strain SWE1 (second series), stronger effect = lower value 0.975 | S. cerevisiae deletion strains, locus YJR043C, strain POL32, stronger effect = lower value 1.03 | S. cerevisiae deletion strains, locus YJR075W, strain HOC1, stronger effect = lower value 0.945 | S. cerevisiae deletion strains, locus YKL009W, strain mrt4, stronger effect = lower value 1.01 | S. cerevisiae deletion strains, locus YKL068W, stronger effect = lower value 0.999 | S. cerevisiae deletion strains, locus YKL085W, strain MDH1 (second series), stronger effect = lower value 1.02 | S. cerevisiae deletion strains, locus YKL085W, strain MDH1, stronger effect = lower value 1.02 | S. cerevisiae deletion strains, locus YKL190W, strain CNB1, stronger effect = lower value 0.994 | S. cerevisiae deletion strains, locus YKR001C, strain vps1, stronger effect = lower value 1.02 | S. cerevisiae deletion strains, locus YLR039C, strain RIC1, stronger effect = lower value 0.954 | S. cerevisiae deletion strains, locus YLR058C, strain SHM2, stronger effect = lower value 0.982 | S. cerevisiae deletion strains, locus YLR102C, strain apc9, stronger effect = lower value 1 | S. cerevisiae deletion strains, locus YLR262C, strain YPT6, stronger effect = lower value 0.957 | S. cerevisiae deletion strains, locus YLR268W, strain sec22, stronger effect = lower value 0.975 | S. cerevisiae deletion strains, locus YLR330W, strain CHS5, stronger effect = lower value 1 | S. cerevisiae deletion strains, locus YLR342W, strain FKS1 (second series), stronger effect = lower value 1.03 | S. cerevisiae deletion strains, locus YLR371W, strain rom2, stronger effect = lower value 1.01 | S. cerevisiae deletion strains, locus YLR418C, strain cdc73, stronger effect = lower value 0.966 | S. cerevisiae deletion strains, locus YML016C, strain PPZ1, stronger effect = lower value 1 | S. cerevisiae deletion strains, locus YML032C, strain rad52, stronger effect = lower value 1.01 | S. cerevisiae deletion strains, locus YML124C, strain tub3, stronger effect = lower value 1.01 | S. cerevisiae deletion strains, locus YMR078C, strain ctf18, stronger effect = lower value 1.01 | S. cerevisiae deletion strains, locus YMR223W, strain ubp8, stronger effect = lower value 1.02 | S. cerevisiae deletion strains, locus YMR263W, strain SAP30, stronger effect = lower value 0.955 | S. cerevisiae deletion strains, locus YMR307W, strain GAS1, stronger effect = lower value 1.06 | S. cerevisiae deletion strains, locus YNL067W, strain RPL9B, stronger effect = lower value 0.987 | S. cerevisiae deletion strains, locus YNL128W, strain TEP1, stronger effect = lower value 0.939 | S. cerevisiae deletion strains, locus YNL153C, strain GIM3, stronger effect = lower value 0.975 | S. cerevisiae deletion strains, locus YNL233W, strain BNI4, stronger effect = lower value 0.99 | S. cerevisiae deletion strains, locus YNL250W, strain rad50, stronger effect = lower value 0.988 | S. cerevisiae deletion strains, locus YNL271C, strain bni1, stronger effect = lower value 1.01 | S. cerevisiae deletion strains, locus YNL298W, strain CLA4, stronger effect = lower value 1.01 | S. cerevisiae deletion strains, locus YNL307C, strain MCK1, stronger effect = lower value 1.02 | S. cerevisiae deletion strains, locus YNL322C, strain KRE1, stronger effect = lower value 0.982 | S. cerevisiae deletion strains, locus YNR052C, strain pop2, stronger effect = lower value 1.01 | S. cerevisiae deletion strains, locus YOL006C, strain TOP1, stronger effect = lower value 0.983 | S. cerevisiae deletion strains, locus YOL012C, strain htz1 1.85 | S. cerevisiae deletion strains, locus YOL147C, strain pex11, stronger effect = lower value 1.01 | S. cerevisiae deletion strains, locus YOR061W, strain CKA2, stronger effect = lower value 0.963 | S. cerevisiae deletion strains, locus YOR069W, strain VPS5, stronger effect = lower value 1 | S. cerevisiae deletion strains, locus YOR136W, strain idh2, stronger effect = lower value 1.01 | S. cerevisiae deletion strains, locus YOR144C, strain elg1, stronger effect = lower value 1.01 | S. cerevisiae deletion strains, locus YOR184W, strain ser1, stronger effect = lower value 1.02 | S. cerevisiae deletion strains, locus YOR316C, strain cot1, stronger effect = lower value 1 | S. cerevisiae deletion strains, locus YPL055C, strain LGE1, stronger effect = lower value 0.938 | S. cerevisiae deletion strains, locus YPL241C, strain CIN2, stronger effect = lower value 0.997 | S. cerevisiae deletion strains, locus YPR119W, strain clb2, stronger effect = lower value 1.01 | S. cerevisiae deletion strains, locus YPR141C, strain kar3, stronger effect = lower value 0.998 | S. cerevisiae deletion strains, locus YPR163C, strain tif3, stronger effect = lower value 1.01 | S. cerevisiae deletion strains, locus YPR167C, strain met16, stronger effect = lower value 0.996 | S. cerevisiae deletion strains, strain wtn01, stronger effect = lower value 0.995 | S. cerevisiae strains, strain wild type, stronger effect = lower value 0.99
